Measured values as given in PubChem BioAssay (EPA / NIEHS).
Records with an inconclusive call do not appear. Active and inactive are the calls of the source. Rule for the calls: active = hit-call score of the fitted dose curve at least 0.9, where 1 is the maximum; inconclusive = response in the unintended direction; inactive = score below 0.9.

molecular target: Peroxisome proliferator-activated receptor gamma (Homo sapiens) (UniProt P37231); assay: ATG_PPARg_TRANS: Attagene TRANS-FACTORIAL HepG2 Assay for human Peroxisome Proliferator-activated Receptor-gamma (PPARg) (AID 2283007)
Protocol: ATG_TRANS is a cell-based, multiplexed-readout assay that uses HepG2, a human liver cell line, with measurements taken at 24 hours after chemical dosing in a 24-well plate.ATG_PPARg_TRANS is one of 30 assay component(s) measured or calculated from the ATG_TRANS assay. It is designed to make measurements of mRNA induction, a form of inducible reporter, as detected with fluorescence intensity signals by Reverse transcription polymerase chain reaction (RT-PCR) and Capillary electrophoresis technology.Data from the assay component ATG_PPARg_TRANS was analyzed into 1 assay endpoint. This assay endpoint, ATG_PPARg_TRANS, was analyzed in the positive analysis fitting direction relative to DMSO as the negative control and baseline of activity. Using a type of inducible reporter, measures of mRNA for gain-of-signal activity can be used to understand the reporter gene at the transcription factor-level as they relate to the gene PPARG. Furthermore, this assay endpoint can be referred to as a primary readout, because this assay has produced multiple assay endpoints where this one serves a reporter gene function. To generalize the intended target to other relatable targets, this assay endpoint is annotated to the nuclear receptor intended target family, where the subfamily is non-steroidal.
Human liver HepG2 cells are transiently transfected with multiple reporter transcription units (MRTUs) in 6-well plates using FuGene 6 reagent (Roche; 3 ml FuGene/1 mg DNA). The MRTU constructs are regulated by a cis-regulating element (promoter). […] A major difference between the CIS and TRANS system is that in CIS activities of endogenous TFs are measured, whereas the TRANS assay evaluates changes in activities of exogenous, chimeric NR-Gal4 proteins. […] At the end of 24 hour incubation, total RNA was isolated using TriZol reagent (Invitrogen). The isolated RNA is then reverse-transcribed using oligo(dT) primer and Mo-MLV reverse transcriptase (Invitrogen) with DNAse I (Ambion) treatment for 30 min. The one-tenth of the produced cDNA was amplified by PCR using Taq DNA polymerase (Invitrogen) and two reporter sequence-specific primers. The PCR products were fluorescently labeled by primer extension with 6-arboxyfluorescein (6-FAM) 5'-labeled reporter sequence-specific primer (2 min at 95 C, 20 s at 68 C and 10 min at 72 C) and these products were digested with 5U of HpaI (New England Biolabs) for 2h at 37 C. The fragments were purified using Qiaquick PCR columns (Qiagen), analyzed on an ABI 3130xL genetic analyzer (Applied Biosystems) with peak positions identified by using a set of X-rhodamine (ROX)-labeled MapMarker1000 molecular weight standards (BioVentures). The raw capillary electrophoresis data was processed using Attagraph software (Attagene).

Sequence of Peroxisome proliferator-activated receptor gamma (Homo sapiens) (P37231 whole entry, looked up): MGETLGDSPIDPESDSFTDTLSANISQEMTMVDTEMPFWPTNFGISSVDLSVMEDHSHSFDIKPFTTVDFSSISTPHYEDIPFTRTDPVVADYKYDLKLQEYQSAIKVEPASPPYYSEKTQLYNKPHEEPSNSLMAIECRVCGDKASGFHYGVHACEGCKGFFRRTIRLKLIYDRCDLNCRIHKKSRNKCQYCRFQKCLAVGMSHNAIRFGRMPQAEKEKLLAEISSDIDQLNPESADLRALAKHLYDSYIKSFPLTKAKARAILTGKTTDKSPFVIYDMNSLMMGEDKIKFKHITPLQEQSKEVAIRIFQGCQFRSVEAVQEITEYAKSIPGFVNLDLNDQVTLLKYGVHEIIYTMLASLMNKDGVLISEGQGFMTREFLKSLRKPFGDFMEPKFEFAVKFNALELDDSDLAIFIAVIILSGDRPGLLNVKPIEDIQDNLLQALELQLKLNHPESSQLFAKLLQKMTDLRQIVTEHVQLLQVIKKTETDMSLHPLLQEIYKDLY

Structure (SMILES)	outcome	AC50
CN(C)CCC=C1c2ccccc2CCc2ccccc21	inactive	–
[Cu+]	inactive	–
CCCCCCCCCCCCCCCCCC(=O)OCCCCCCCCCCCCCC(C)C	inactive	–
Cc1cc(N)n(-c2ccccc2)n1	inactive	–
CCNC(=S)NCC	inactive	–
CC/C=C\CCOC(C)OCC (stereo not given)	inactive	–
NC(N)=NC(N)=NCCc1ccccc1	inactive	–
CCC(=O)OC/C=C(\C)CCC=C(C)C	inactive	–
CCOC(=O)COC(=O)c1ccccc1C(=O)OCC	inactive	–
c1coc(CNc2ncnc3nc[nH]c23)c1	inactive	–
CN1CCc2cccc3c2[C@H]1Cc1ccc(O)c(O)c1-3	–	12 µM (active)
CC(=O)OC(C)(C)C	inactive	–
CC(CCO)CC(C)(C)C (stereo not given)	inactive	–
O=S(=O)(O)CCCN1CCOCC1	inactive	–
Cc1cc(O)c2c(c1)C(=O)c1cc(O)cc(O)c1C2=O	–	9.51 µM (active)
Nc1ccn([C@H]2CC[C@@H](CO)O2)c(=O)n1	inactive	–
O=S1(=O)CC(Cl)(Cl)C(Cl)(Cl)C1	inactive	–
Cc1cccc(C)c1	inactive	–
CC(C)COC(=O)c1ccccc1O	inactive	–
CC(=O)c1ccc(O)cc1	inactive	–

Structure (SMILES)	outcome	AC50
C=CCCCCCCCCC(=O)OCC	–	55.9 µM (active)
CC(C)(C)C1CCC(O)CC1 (stereo not given)	inactive	–
CN(C)C(=O)Nc1ccccc1	inactive	–
CCCCCCCOC(C)=O	inactive	–
CCCCCCC(O)CCOC(C)=O (stereo not given)	inactive	–
CC(=O)Nc1cc(S(=O)(=O)O)cc2cc(S(=O)(=O)O)c(N=Nc3ccccc3)c(O)c12	inactive	–
C=COCC1CCC(COC=C)CC1 (stereo not given)	inactive	–
C=CCOC(=O)/C=C\C(=O)OCC=C	–	1.96 µM (active)
C[C@]12CC[C@@H]3c4ccc(O)cc4CC[C@H]3[C@@H]1CC[C@@H]2O	inactive	–
NS(=O)(=O)c1cc(C(=O)O)c(NCc2ccco2)cc1Cl	–	42.7 µM (active)
NNC(=O)OCc1ccccc1	inactive	–
CCCCCCCCCCCCOC(C)=O	inactive	–
O=c1cc(-c2ccc(O)cc2)oc2cc(O)cc(O)c12	–	18.2 µM (active)
CC=CC(=O)C1=C(C)C=CCC1(C)C	inactive	–
O=C(O)c1ccccc1O	inactive	–
C=C(C)C(=O)OCCOCCOC(=O)C(=C)C	inactive	–
Cc1cc(O)c(C)c(C)c1O	–	32.4 µM (active)
CC(O)CN (stereo not given)	inactive	–
CC(=O)OC/C=C(C)/C=C/C=C(C)/C=C/C1=C(C)CCCC1(C)C	–	27.3 µM (active)
CC(C)C(=O)OCC=Cc1ccccc1	inactive	–
